Compound activity as filed in PubChem BioAssay.
A selection: hits, their analogues and other compounds. The true share with any hit is near 3.1%.
TDP1 inh – qHTS Assay for Inhibitors of Tyrosyl-DNA Phosphodiesterase (TDP1). actives 0.28% (n = 350,000). recombinant TDP1, AlphaScreen DNA substrate cleavage. Tyrosyl-DNA phosphodiesterase 1 (Homo sapiens), Q9NUW8. Potency, µM (top dose mostly 130 µM), for inactives: at the top dose activity change, negative = inhibition, most hits filed as inhibitors; note: % is set by controls: 0 for no effect and ±100 for the full control effect; nearly all actives have a fitted effect of over 40% in size
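Compounds were preincubated with Tdp1 (1 nM final) for 15 min at room temperature before substrate (15 nM final) started a 5 min reaction; beads (10 ug/ml final) were then added for 10 min before AlphaScreen detection.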
Pin1 inh – qHTS Assay to Find Inhibitors of Pin1 | Peptidyl-prolyl cis-trans isomerase NIMA-interacting 1 (Homo sapiens), Q13526 | Pin1 FP peptide displacement, HiFluor488, 10 min | Potency, µM (doses to about 115 µM), for inactives: at the top dose activity, negative = inhibition, usual class: inhibitors | actives 0.009% (n = 390,000); active = well fitted inhibition curve with a large enough effect in the polarisation, with a control signal flat, not every such curve was filed as active; inconclusive = small, poorly fitted or top-dose-only effect, or effect the other way, or a change in a side signal; inactive = no such curve, though single readings can be large or run the other way; the % refers to the polarisation; note: % is set by controls: 0 for no effect and ±100 for the full control effect
S-ASM inh – Inhibitors of Secretory Acid Sphingomyelinase (S-ASM): qHTS; Sphingomyelin phosphodiesterase (Homo sapiens), P17405; placental ASM, HMU-PC fluorogenic substrate, 60 min; Potency, µM (series often up to 57.5 µM), without a hit: top-dose activity change, negative = inhibition, actives largely listed as inhibitors; actives 0.006% (n = 340,000); AID 504937, 2011
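Human placenta-derived ASM preincubated with compound 10 min at room temperature, then reacted with 9 uM (final) fluorogenic HMU-PC substrate for 60 min at 37 C. Stop solution raises pH to 10; fluorescence read at Ex 386/Em 447 nm.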
PLK1 PBD block – qHTS for Inhibitors of PLK1-PDB (polo-like kinase 1 - polo-box domain): Primary Screen; Plk1 PBD binding of FITC phosphopeptide, fluorescence polarization; Potency, µM, for inactives: max response, negative = inhibition, usual class: inhibitors; actives 2.8% (n = 360,000); note: series mostly up to about 57 µM; % is set by controls: 0 for no effect and ±100 for the full control effect; nearly all actives have a fitted effect of over 65% in size
Tb PFK inh – qHTS Assay to Find Inhibitors of T. brucei phosphofructokinase | T. brucei PFK, ADP-Glo luminescence | ATP-dependent 6-phosphofructokinase (Trypanosoma brucei brucei), O15648 | actives 0.17% (n = 330,000) | Potency, µM (titrated, usually from 57.5 µM), without a hit: top-dose activity, negative = inhibition, usual class: inhibitors;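 note: 0% = uninhibited 1x PFK enzyme wells and -100% = no-enzyme wells; nearly all actives have a fitted effect of over 60% in size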
Target sequence (O15648 whole entry, looked up): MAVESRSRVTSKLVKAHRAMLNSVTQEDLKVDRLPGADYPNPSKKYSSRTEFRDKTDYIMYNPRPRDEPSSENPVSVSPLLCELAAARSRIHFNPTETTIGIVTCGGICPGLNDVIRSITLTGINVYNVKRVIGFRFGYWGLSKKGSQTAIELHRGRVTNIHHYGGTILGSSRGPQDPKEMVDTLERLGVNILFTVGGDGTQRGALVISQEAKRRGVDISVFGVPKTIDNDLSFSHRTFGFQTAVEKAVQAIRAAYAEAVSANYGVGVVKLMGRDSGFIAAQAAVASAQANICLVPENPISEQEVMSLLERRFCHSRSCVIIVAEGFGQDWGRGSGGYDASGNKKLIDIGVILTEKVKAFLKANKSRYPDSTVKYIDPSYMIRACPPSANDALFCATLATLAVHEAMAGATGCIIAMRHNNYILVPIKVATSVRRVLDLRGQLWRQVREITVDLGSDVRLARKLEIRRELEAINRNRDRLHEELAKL
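ADP-Glo luminescence quantified ADP after 45 min at room temperature, with 1.25 nM T. brucei PFK, 0.1 mM ATP and 0.5 mM fructose-6-phosphate in pH 8.0 TEA buffer. qHTS titrations up to 57 µM; curves classified by quality.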
VDR inhibitor – Inhibitors of the vitamin D receptor (VDR): qHTS; Vitamin D3 receptor (Homo sapiens), P11473; VDR-SRC2-3 peptide fluorescence polarization, 2 h; Potency, µM, for inactives: max response, negative = inhibition, most hits filed as inhibitors; actives 0.93% (n = 400,000); note: % is set by controls: 0 for no effect and ±100 for the full control effect
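Compounds are added to VDR with labelled SRC2-3 coactivator peptide and held 2 h at room temperature. Inhibition of the VDR–peptide interaction is then read as a change in fluorescence polarization.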
Starred values were filed as active, the others as inactive; ? = inconclusive; / = no result shown; [ ] = remark or other dose. Unless noted, calls come from the whole dose curve; as a rule, active = well fitted curve in the direction sought with a large enough effect; inconclusive = small, poorly fitted or top-dose-only effect, or another doubt; inactive = no such curve, though single readings can be large; an effect the other way counts as inactive or inconclusive. Potency is the fitted concentration of half-maximal effect.

SMILES | TDP1 inh | Pin1 inh | S-ASM inh | PLK1 PBD block | Tb PFK inh | VDR inhibitor
CCc1cc(C(=O)N2CCc3c([nH]c4ccccc34)C2c2ccc(OC)cc2F)no1 (stereo unspecified) | -3% | 17% | -26% | 24µM* | -1% | -16%
CC(=O)c1ccc(OCCCC(=O)n2nnc3ccccc32)cc1 | 0% | 1% | -5% | 21µM* | 2% | ?
CCOc1ccccc1N1C(=O)c2ccccc2N/C1=C\N1CCN(C(=O)c2ccco2)CC1 | 1% | -12% | / | / | / | -11%
Cc1ccc(NS(=O)(=O)c2ccc(Cl)cc2)cc1C | -5% | ? | / | / | / | /
CC12CCC=CC1C(c1ccc(/C=C/c3ccccc3)cc1F)N(Cc1ccccc1)C2=O (stereo unspecified) | 9% | 9% | / | / | / | 1%
N#Cc1c(NC(=O)c2ccco2)sc2c1CCC2 | 2% | ? | 0% | 30µM* | -3% | -10%
COc1ccc(C(=O)NNC(=O)C(=O)Nc2ccc(C)c(Cl)c2)cc1 | 10% | 12% | -1% | 27µM* | 0% | ?
CC1CCC(NC(=O)COC(=O)CSc2ccc(C(N)=O)cc2[N+](=O)[O-])CC1 (stereo unspecified) | 0% | 5% | -5% | -28% | 17% | -2%
C/C=C/Cn1c(SC)nc2c1c(=O)[nH]c(=O)n2C | 3% | 3% | -2% | 27µM* | -3% | -9%
CCC(=O)OCC(=O)Nc1cc(C)c(C)cc1[N+](=O)[O-] | 5% | 0% | 0% | 24µM* | -1% | -8%
NC(=O)C1CCN(c2ncc(-c3ccc(Br)cc3)s2)CC1 | / | 2% | / | / | / | /
COc1cc(Cn2ncc3c4sc(C)cc4n(C)c3c2=O)cc(OC)c1 | / | 1% | / | / | / | /
C=CCOc1ccc(Br)cc1/C=C1/SC(=Nc2ccc(C(=O)O)cc2)NC1=O | 79µM* | 60% | -2% | 21µM* | -2% | -15%
COc1ccccc1C(=O)N/C(=C/c1ccc(Br)cc1)C(=O)N1CCCC1 | 4% | 4% | 2% | 27µM* | -7% | 7%
COc1ccc(S(=O)(=O)NCCc2cn3nc(C)c(C)nc3n2)cc1 | 1% | 11% | 9% | -5% | 2% | -5%
c1ccc(Sc2ccccn2)cc1 | / | -9% | 5% | -7% | / | 7%
CCCN1CCC(=O)N(C(CSc2ccc(OC)cc2)CC(C)C)CC1 (stereo unspecified) | 8% | 1% | / | / | / | -21%
COc1ccc(-n2c(C)cc(/C=C3\C(=O)NN(c4ccccc4)C3=O)c2C)cc1 | -3% | -9% | -14% | -16% | -3% | -2%
O=S(=O)(CCN1CCN(C(c2ccccc2)c2ccccc2)CC1)C(F)(F)F | 4% | 3% | 1% | 15µM* | 1% | ?
CCCNC(=O)N1N=C(c2ccc(N)cc2)c2cc3c(cc2C1C)OCO3 (stereo unspecified) | 16% | / | / | / | / | -21%
Cc1cccc(-c2nc3scc(CCNS(=O)(=O)c4ccc5c(c4)OCCO5)n3n2)c1 | 0% | -1% | / | / | / | 19%
COc1cc(C(=O)O/N=C2\C=CC(=O)C(C)=C2)cc(OC)c1OC | -2% | 5% | -6% | 21µM* | -9% | ?
O=C(CNC(=O)c1ccc([N+](=O)[O-])cc1)OC(C(=O)Nc1cc(C(F)(F)F)ccc1Cl)c1ccccc1 (stereo unspecified) | 1% | 4% | / | / | / | /
CC(=O)N[C@@H](CCCNC(=N)N)C(=O)N[C@H](CC1CCCCC1)C(=O)N[C@@H]1CCC2SC[C@@H](C(=O)N[C@H](CCCNC(=N)N)C(=O)N[C@H](Cc3ccc(Cl)cc3)C(N)=O)N2C1=O (stereo partly specified) | 9% | / | / | / | / | 2%
Cc1ccc(-c2nnn(CC(=O)N(CCO)C(C(=O)NC3CCCCC3)c3ccncc3)n2)o1 (stereo unspecified) | 4% | 1% | 5% | 34µM* | 2% | -17%
COc1ccccc1N1CCN(c2nc(-c3ccc(C)cc3)nc3ccccc23)CC1 | 8% | 9% | / | / | / | 11%
